In PubChem BioAssay:
For some of these results: Measured potencies and affinities stand elsewhere. Calls of active or inactive are those of the source.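 The calls were made as follows, unless noted: active = primary screen active and over 50% activation in each of two duplicate runs; inactive = the rest.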

Columns and labels:
[1] = system: TRPC4 beta (transient receptor potential cation channel C4), mouse; assay: TRPC4 cation channel opening, retest – cell-based, Fluo4 calcium, HEK293 TRPC4beta/mu-opioid, duplicates, 10 µM, confirmation (AID 2426;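 active = fluorescence ratio normalized to control raised more than 50% in primary screen plus both repeat runs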); details: Fluo4 calcium fluorescence, at 10 µM; hits give high values
[2] = system: transient receptor potential cation channel C4 beta (TRPC4), mouse; assay: TRPC4 cation channel opening, second retest – cell-based, second round, Fluo4, HEK293 TRPC4beta/mu-opioid, 1 µM, confirmation (AID 2461); details: Fluo4 calcium fluorescence, at 1 µM; hits give high values
[3] = system: TRPC4 (transient receptor potential cation channel C4 beta), mouse; assay: potentiation of DAMGO EC20 TRPC4 response – cell-based, second round, Fluo-4, HEK293 TRPC4beta/mu-opioid, 1 µM, confirmation (AID 2554;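 active = primary screen hit whose fluorescence ratio, in both repeats, exceeds the weak agonist control mean by 3 SD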); details: DAMGO EC20, Fluo-4 calcium flux, at 1 µM; hits give high values
[4] = system: TRPC4 beta (transient receptor potential cation channel C4), mouse; assay: potentiation of DAMGO EC20 TRPC4 response – cell-based, Fluo-4, HEK293 TRPC4beta/mu-opioid, confirmation (AID 2555;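 active = primary screen hit whose calcium fluorescence ratio, in both repeats, exceeds the weak agonist control mean by 3 SD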); details: DAMGO EC20, Fluo-4 calcium flux, at 10 µM; hits give high values
[5] = target: Short transient receptor potential channel 4 (Mus musculus) (UniProt Q9QUQ5); assay: blockers of DAMGO-evoked TRPC4 calcium flux – cell-based, Fluo4, HEK293 TRPC4beta/mu-opioid, confirmation (AID 2636;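 active = calcium signal cut by more than 3 SD below the full-agonist control yet still positive, in both repeats and the earlier primary screen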); details: at 10 µM; hits give high values
Chain of Short transient receptor potential channel 4 (Mus musculus) (Q9QUQ5 whole entry, looked up): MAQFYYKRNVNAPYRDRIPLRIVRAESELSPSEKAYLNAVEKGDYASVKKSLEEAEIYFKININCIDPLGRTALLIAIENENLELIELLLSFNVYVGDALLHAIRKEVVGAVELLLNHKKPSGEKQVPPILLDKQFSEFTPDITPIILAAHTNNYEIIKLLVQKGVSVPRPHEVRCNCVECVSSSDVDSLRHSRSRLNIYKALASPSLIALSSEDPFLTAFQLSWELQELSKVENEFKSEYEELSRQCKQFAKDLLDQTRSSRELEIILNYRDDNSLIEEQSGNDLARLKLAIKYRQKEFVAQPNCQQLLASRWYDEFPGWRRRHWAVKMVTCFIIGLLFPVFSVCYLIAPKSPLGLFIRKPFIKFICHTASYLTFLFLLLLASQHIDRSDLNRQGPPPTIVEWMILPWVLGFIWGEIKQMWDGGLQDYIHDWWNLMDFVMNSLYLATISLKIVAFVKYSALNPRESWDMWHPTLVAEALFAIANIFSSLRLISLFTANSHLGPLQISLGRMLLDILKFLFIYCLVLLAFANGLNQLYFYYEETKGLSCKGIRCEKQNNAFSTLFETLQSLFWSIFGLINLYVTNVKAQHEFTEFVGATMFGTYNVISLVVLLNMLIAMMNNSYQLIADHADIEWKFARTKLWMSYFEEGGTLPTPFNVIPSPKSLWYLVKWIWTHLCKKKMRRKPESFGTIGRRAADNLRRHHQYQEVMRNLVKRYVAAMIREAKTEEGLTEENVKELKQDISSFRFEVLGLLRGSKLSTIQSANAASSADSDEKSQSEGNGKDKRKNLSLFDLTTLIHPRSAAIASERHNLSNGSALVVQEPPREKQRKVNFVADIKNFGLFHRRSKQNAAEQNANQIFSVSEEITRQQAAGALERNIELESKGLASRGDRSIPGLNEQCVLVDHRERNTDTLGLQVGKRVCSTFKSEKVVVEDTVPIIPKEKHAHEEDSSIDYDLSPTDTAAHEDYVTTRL

[6] = target: Short transient receptor potential channel 4 (Mus musculus) (UniProt Q9QUQ5); assay: blockers of DAMGO-evoked TRPC4 calcium flux – cell-based, second round, Fluo4, HEK293 TRPC4beta/mu-opioid, 1 µM, confirmation (AID 2637;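 active = calcium signal ratio cut to more than 3 SD under the fully stimulated control mean yet still positive, in both repeats and the primary screen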;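 as to inhibition: percent of integrated ratio relative to wells lacking test compound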); details: at 1 µM; hits give high values
[7] = target: Short transient receptor potential channel 4 (Mus musculus) (UniProt Q9QUQ5); assay: calcium entry via TRPC4 opening agents – cell-based, HEK293 TRPC4/mu-opioid, Fluo-4 calcium, dose response (AID 434937;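 active = primary screen activator hit with a dose response curve and TRPC4 channel activation at any tested dose; inactive = no activation, no dose response, or not a primary hit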)
[8] = target: Short transient receptor potential channel 4 (Mus musculus) (UniProt Q9QUQ5); assay: potentiation of DAMGO-evoked TRPC4 calcium signal – cell-based, HEK293 TRPC4/mu-opioid, Fluo-4 calcium, EC20 DAMGO, dose response (AID 434941;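 active = earlier screen potentiator hit that boosts the TRPC4 ion channel at some dose, with a dose response; inactive = no potentiation, no dose response, or not a prior hit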;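 also: calcium entry triggered by an EC20 dose of DAMGO at the co-expressed mu-opioid receptor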)
[9] = target: Short transient receptor potential channel 6 (Mus musculus) (UniProt Q61143); assay: TRPC6 blockade by TRPC4 inhibitor hits – cell-based, HEK293, membrane potential dye, duplicate, selectivity assay for TRPC4 inhibitor project, confirmation (AID 434948;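 active = active in primary screen and both duplicates, each dropping signal beyond three positive-control SD with fluorescence still positive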); details: HEK293 TRPC6, membrane potential dye fluorescence, at 10 µM, stimulated with maximal-effect acetylcholine; hits give high values
Chain of Short transient receptor potential channel 6 (Mus musculus) (Q61143 whole entry, looked up): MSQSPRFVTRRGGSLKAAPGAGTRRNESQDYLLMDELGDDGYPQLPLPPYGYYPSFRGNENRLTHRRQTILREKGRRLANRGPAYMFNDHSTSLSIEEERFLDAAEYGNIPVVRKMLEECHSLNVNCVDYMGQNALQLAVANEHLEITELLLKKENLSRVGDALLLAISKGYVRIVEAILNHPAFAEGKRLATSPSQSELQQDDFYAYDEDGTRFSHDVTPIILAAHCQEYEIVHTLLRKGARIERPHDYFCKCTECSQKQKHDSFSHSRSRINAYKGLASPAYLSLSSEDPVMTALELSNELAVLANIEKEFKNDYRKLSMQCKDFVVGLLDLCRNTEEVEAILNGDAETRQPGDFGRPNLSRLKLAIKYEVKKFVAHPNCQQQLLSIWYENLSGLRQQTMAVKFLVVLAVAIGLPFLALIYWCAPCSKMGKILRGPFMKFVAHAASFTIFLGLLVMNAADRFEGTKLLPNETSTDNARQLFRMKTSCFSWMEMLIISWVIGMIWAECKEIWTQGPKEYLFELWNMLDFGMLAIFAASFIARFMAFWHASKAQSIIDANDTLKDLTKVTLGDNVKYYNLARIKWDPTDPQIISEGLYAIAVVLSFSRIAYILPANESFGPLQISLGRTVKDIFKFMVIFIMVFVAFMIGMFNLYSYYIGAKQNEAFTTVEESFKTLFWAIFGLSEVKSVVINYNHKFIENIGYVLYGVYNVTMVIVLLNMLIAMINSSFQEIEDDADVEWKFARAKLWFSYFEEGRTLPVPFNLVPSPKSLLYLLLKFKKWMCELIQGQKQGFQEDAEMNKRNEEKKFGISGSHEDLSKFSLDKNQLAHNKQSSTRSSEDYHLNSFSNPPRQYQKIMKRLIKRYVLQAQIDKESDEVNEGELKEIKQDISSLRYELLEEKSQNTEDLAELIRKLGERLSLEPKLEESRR

[10] = target: Short transient receptor potential channel 6 (Mus musculus) (UniProt Q61143); assay: TRPC6 opening by TRPC4 activator hits – cell-based, HEK293, membrane potential dye, duplicate, selectivity assay for TRPC4 activator project, confirmation (AID 434950;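 active = membrane potential signal rise above negative control mean plus 3 SD in both duplicates, also active in the earlier TRPC4 screen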); details: HEK293 TRPC6, membrane potential fluorescence, at 10 µM; activation: hits give high values; outcome: activation
[11] = target: Short transient receptor potential channel 6 (Mus musculus) (UniProt Q61143); assay: positive modulators of mouse TRPC6 channel – HEK293 cells, membrane potential dye, duplicate, selectivity assay for TRPC4 potentiator project, confirmation (AID 434952;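 active = compound raising the membrane signal above positive-control mean plus 3 SD in both repeats, and a primary screen hit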); details: HEK293 TRPC6, membrane potential dye fluorescence, at 10 µM, maximal acetylcholine added after compound; hits give high values
[12] = target: Short transient receptor potential channel 4 (Mus musculus) (UniProt Q9QUQ5); assay: calcium flux activators in TRPC4/5HT1a cells, counter-screen for TRPC4 activator project, cell-based, second counter screen, HEK293 TRPC4/5HT1a, Fluo-4 (AID 434977;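 active = calcium signal rise above buffer-control mean plus 5 SD in both duplicates, and also a hit in the primary screen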); details: Fluo-4 calcium flux, at 10 µM; hits give high values
[13] = serotonin-gated TRPC4 signal block – cell-based, second counter screen, HEK293 TRPC4/5HT1a, Fluo-4, counter-screen for TRPC4 inhibitor project, confirmation (AID 434978;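 active = primary screen active whose calcium signal fell more than 3 SD beyond the full-serotonin control mean in both duplicate plates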;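 as to outcome: serotonin given first at submaximal then at maximal dose after compound preincubation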); details: Fluo-4 calcium flux, at 10 µM, serotonin added to trigger calcium flux; hits give high values
[14] = system: TRPC4 (mouse), co-expressed with 5HT1a in HEK293; assay: enhancement of serotonin-evoked TRPC4 response – cell-based, second counter screen, HEK293 TRPC4/5HT1a, Fluo-4, counter-screen for TRPC4 potentiator project, confirmation (AID 434979;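 active = signal rise over 3 SD above mean of control wells given weak agonist, in both repeats and first screen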); details: Fluo-4 calcium flux, at 10 µM, serotonin added at its EC20 dose; hits give high values
[15] = nonspecific calcium rise without TRPC4 – cell-based, HEK293 mu-opioid receptor line, counter-screen for TRPC4 activator project, confirmation (AID 449723;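 active = hit in primary screen, with calcium signal over 5 SD above buffer well mean in both duplicates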;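 also: counter screen cells carry the mu-opioid receptor alone and lack TRPC4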); details: HEK293 mu-opioid cells, Fluo-4 calcium fluorescence, at 10 µM; hits give high values
[16] = nonspecific potentiation of DAMGO calcium response – cell-based, HEK293 mu-opioid receptor line, counter-screen for TRPC4 allosteric potentiator project, confirmation (AID 449724;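 active = calcium signal rise more than 3 SD above the low-dose agonist control mean, in both duplicate plates and the primary screen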); details: HEK293 mu-opioid receptor cells, Fluo-4 calcium flux, at 10 µM, compound added before EC20 DAMGO stimulus; hits give high values

Measured: inhibition

O=C(OC1C2CCC1C1CN(CCc3ccccc3)CC12)c1ccccc1 (stereo unspecified)
active: [6] 44%
inactive: all other assays above

CC(=O)Nc1cccc(C(=O)NCC2(N3CCCCC3)CCCCC2)c1
active: [5] 89%
inactive: all other assays above

Cc1cc(Br)c(NC(=O)CN(C)CCOc2ccccc2)c(Br)c1
active: [5] 81% | [13] 45.2%
inactive: all other assays above

N#Cc1c(N)sc2c1CCCCCC2
active: [5] 94% | [6] 44% | [13] 32.3%
inactive: all other assays above

CCCc1cc(=O)[nH]c(SCC(=O)Nc2sc3c(c2C#N)CCCC3)n1
active: [5] 85%
inactive: all other assays above

COc1ccccc1CC(Cc1nc2ccccc2[nH]1)c1nc2ccccc2[nH]1 (stereo unspecified)
active: [5] 83% | [6] 52%
inactive: all other assays above

CCOC(=O)C1=NN(c2ccccc2C)C2=NC(C)=C(C(=O)OC)C(c3cccc(OC)c3)N12 (stereo unspecified)
active: [5] 75% | [13] 20.5%
inactive: all other assays above

O=C(O)c1ccc(NC(=S)NC(=O)c2ccc(-c3ccccc3)cc2)cc1
active: [5] 64% | [13] 43.1%
inactive: all other assays above

CCc1c(C(=O)N2CCCN(C)CC2)csc1C
active: [5] 63% | [6] 44%
inactive: all other assays above

CCN(CC)C(=O)C1CCCN(Cc2cccc(Oc3ccccc3)c2)C1 (stereo unspecified)
active: [5] 93% | [6] 53% | [13] 25.7%
inactive: all other assays above

CC(C)(C)c1cc2cccnc2n1Cc1ccccc1
active: [5] 95% | [6] 70% | [13] 15.4%
inactive: all other assays above

CN(Cc1ccccc1)C(=O)CSc1nnc(-c2ccco2)n1-c1ccccc1
active: [5] 71% | [6] 43%
inactive: all other assays above

CCOCCCNCc1cc(Br)ccc1OCc1ccccc1
active: [5] 94% | [6] 49% | [9] 28% | [13] 16.2%
inactive: all other assays above

CC(=O)c1ccc2c(c1)N(C)c1ccccc1S2
active: [5] 84% | [13] 36.8%
inactive: all other assays above

CCOC(=O)C1(CC2CC2)CCN(Cc2cc(Cl)c(O)c(OC)c2)CC1
active: [5] 71%
inactive: all other assays above

CN1CCN(c2nc3c(c(=O)n(C)c(=O)n3C)n2CC(=O)C23CC4CC(CC(C4)C2)C3)CC1
active: [5] 92% | [6] 63% | [13] 17%
inactive: all other assays above

CCOC(=O)c1cc(C#N)c(N2CCCCC2)nc1-c1ccccc1
active: [5] 93%
inactive: all other assays above

CC(C)=CCN1CCN(Cc2cccc3nonc23)CC1CCO (stereo unspecified)
active: [5] 91% | [13] 33.3%
inactive: all other assays above

COc1ccc(CN2CCN(C(=O)c3ccc(F)cc3)CC2)c(OC)c1
active: [5] 93% | [6] 57% | [13] 35.3%
inactive: all other assays above

CCOc1cc(CNCCCN2CCOCC2)cc(Br)c1OCC(=O)Nc1cccc(C(F)(F)F)c1
active: [5] 101% | [6] 40% | [13] 30.5%
inactive: all other assays above

c1ccc(Cn2c(NCc3ccco3)nc3ccccc32)cc1
active: [5] 95% | [6] 75% | [13] 25.2%
inactive: all other assays above

CC1(c2ccccc2)CC(C)(C)N(C(=O)C2CCCO2)c2ccccc21 (stereo unspecified)
active: [5] 90% | [13] 38.3%
inactive: all other assays above

CCC1CCCCN1Cc1nc2c(c(=O)n(C)c(=O)n2C)n1Cc1ccccc1 (stereo unspecified)
active: [5] 74% | [13] 38.1%
inactive: all other assays above

CCCCN(CCCC)/C(N)=N/c1nc(C)cc(C)n1
active: [13] 35.1%
inactive: all other assays above

CCn1nc(C)c(CN2CCCC(CO)(Cc3cccc(Cl)c3)C2)c1C (stereo unspecified)
active: [5] 90% | [6] 49%
inactive: all other assays above

CC(C)Sc1nc2sc3c(c2c2nnc(SCC(=O)NCc4ccco4)n12)CCCC3
active: [5] 78% | [13] 16.9%
inactive: all other assays above

CCCC[n+]1c2ccccc2cc2ccccc21
active: [5] 87% | [6] 54% | [13] 18.4%
inactive: all other assays above

Cc1cc(C)nc(/N=C(\N)N(Cc2ccccc2)Cc2ccccc2)n1
active: [5] 97% | [9] 30.5% | [13] 41.7%
inactive: all other assays above

CCN(CC)c1nc2ccccc2c(N)c1-c1ccccc1
active: [5] 89% | [9] 37.5% | [13] 33.1%
inactive: all other assays above

Cc1nn(-c2cccc(Cl)c2)c2nc(C(F)(F)F)[nH]c(=O)c12
active: [5] 95% | [6] 56% | [13] 34.8%
inactive: all other assays above

Cc1[nH]nc(-c2ccc(O)cc2O)c1-c1ccc(Cl)cc1
active: [5] 86% | [13] 23.5%
inactive: all other assays above
